Consider 5 molecules from PubChem BioAssay.

The nature of test [1]: small molecules captured by biotinylated probe aFSTL3 – biochemical, small-molecule microarray, fluorescence 635/667, stem cell growth factor project, primary screen (AID 1064).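 Also: measures binding of the biotinylated anti-FSTL3 antibody to printed compounds.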 The following applies: higher = more signal.
Test [2] in a line: binders from COS7 lysate, DM2A8 probe, primary screen, torsin A project, cell lysate, small-molecule microarray, fluorescence 635/667 (AID 1065). The following applies: higher = more signal, COS7 lysate expressing mutant human TOR1A.
Test [3] can be described thus: small molecules captured by biotinylated probe aFGF2 – biochemical, small-molecule microarray, fluorescence 635/667, stem cell growth factor project, primary screen (AID 1067).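 Also: measures binding of biotinylated aFGF2 protein to printed compounds on slides; z-score merges feature fluorescence and signal-to-noise across triplicate slides.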 Conditions: higher = more signal.
Test [4] in a line: small molecules captured by biotinylated probe aFGF10 – biochemical, small-molecule microarray, fluorescence 635/667, stem cell growth factor project, primary screen (AID 1071).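 Also: score merges 667 nm spot intensity and signal to noise from triplicate slides.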 Conditions: higher = more signal.
Test [5] concerns the target Neurogenic locus notch homolog protein 2 (Homo sapiens) (UniProt Q04721). Briefly: small molecules binding Notch2 protein – biochemical, small-molecule microarray, 635 nm fluorescence, stem cell growth factors, primary screen (AID 1073). The following applies: higher = more signal.
Test [6] concerns the target Pro-neuregulin-1, membrane-bound isoform (Homo sapiens) (UniProt Q02297). Briefly: small molecules binding neuregulin-1 protein – biochemical, small-molecule microarray, fluorescence 635/667, psychiatric disease protein project, primary screen (AID 1075).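 Also: score combines 667 nm spot fluorescence with signal to noise.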 Conditions: NRG1 binding, 635 nm fluorescence, higher = more signal.
The subject of test [7] is Neuregulin-1 EGF-like domain. As to the kind of experiment: small molecules binding NRG1 EGF domain – biochemical, small-molecule microarray, 635 nm fluorescence, primary screen (AID 1081).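 Also: binding of the protein to compounds printed on small-molecule microarray slides.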 Conditions: higher = more signal.
Test [8] in a line: FRG1 expression reporter modulators in myotubes – cell-based, C2C12 myotubes, firefly/Renilla luciferase, luminescence, FRG1 inhibition for FSHD, primary screen (AID 1084). Conditions: FRG1 promoter luciferase, higher = more signal, called active from +8 up or from −8 down.
Test [9] in a line: small molecules captured by biotinylated probe aFST – biochemical, small-molecule microarray, fluorescence 635/667, stem cell growth factor project, primary screen (AID 1086).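 Also: score merges 667 nm fluorescence with signal-to-noise of each printed compound spot.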 The following applies: higher = more signal.
Test [10] can be described thus: binders of probe aHhip on microarray, primary screen, stem cell growth factor project, biochemical, small-molecule microarray, fluorescence 635/667 (AID 1087).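 Also: score merges spot fluorescence at 667nm with spot signal to noise ratio.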 The following applies: higher = more signal.
Test [11] relates to PRMT1 (protein arginine N-methyltransferase 1). Briefly: small molecules binding arginine methyltransferase PRMT1 – biochemical, small-molecule microarray, 635 nm fluorescence, primary screen (AID 1088).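 Also: binding of Prmt1 protein to compounds spotted on small-molecule microarray slides.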 The following applies: higher = more signal.
A short description of test [12]: growth effects on S. cerevisiae YJM789 – YJM789 clinical isolate, OD600, 24 h, basal, primary screen (AID 1089).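 Also: growth of clinical yeast isolate S. cerevisiae YJM 789 seeded 1000 cells per well; test concentration not given here.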 The following applies: higher = more signal, called active from +8 up or from −8 down.
The nature of test [13]: S. pombe growth modifiers, basal conditions – strain 972, OD600, 24 h, no modulator, primary screen (AID 1090).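 Also: basal condition with compound alone and no growth modifier present; test concentration not given here.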 The following applies: S. pombe 972 growth, higher = more signal, called active from +8 up or from −8 down.
A short description of test [14]: budding yeast growth modifiers under rapamycin – strain BY4716, OD600, 96 h, primary screen (AID 1091). Also: test concentration not given here. The following applies: S. cerevisiae BY4716 + rapamycin, higher = more signal, called active from +8 up or from −8 down.
Test [15] has as its target Torsin-1A-interacting protein 2 (Homo sapiens) (UniProt Q8NFQ8). Briefly: small molecules binding lysate-expressed LULL1 – cell lysate, human LULL1 lysate, 635/667 nm fluorescence, primary screen (AID 1092).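 Also: probe is lysate of COS7 cells overexpressing human LULL1; score merges per-feature 667 nm fluorescence with signal-to-noise.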 The following applies: small-molecule microarray, hLULL1 lysate binding, 635 nm fluorescence; higher = more signal.
Test [16] can be described thus: optical density change of DRC41 E. coli – strain DRC41, OD650, 24 h, E. coli filamentation project, primary screen (AID 1093).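 Also: MC1000 strain lacking acrAB efflux and sulA so SOS filamentation is blocked; test concentration not given here.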 The following applies: E. coli DRC41 growth, higher = more signal, called active from +8 up or from −8 down.
A short description of test [17]: probe aLefty2 binding to arrayed compounds – biochemical, biotinylated probe, 635/667 nm fluorescence, primary screen (AID 1094).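 Also: score merges spot fluorescence near 667 nm with spot signal-to-noise ratio.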 Conditions: small-molecule microarray, higher = more signal.
Test [18] has as its system Noggin (protein binding on small-molecule microarray). As to the kind of experiment: small molecules binding Noggin protein – biochemical, 635/667 nm fluorescence, primary screen (AID 1095).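 Also: score merges 667 nm feature fluorescence with signal to noise over triplicate slides.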 The following applies: 635 nm fluorescence, higher = more signal.
Test [19] has as its target Neurogenic locus notch homolog protein 3 (Homo sapiens) (UniProt Q9UM47). As to the kind of experiment: small molecules binding NOTCH3 protein – biochemical, 635/667 nm fluorescence, primary screen (AID 1096). Conditions: small-molecule microarray, 635 nm fluorescence, higher = more signal.
Test [20] is described as follows: probe aEGFR binding to arrayed compounds – biochemical, biotinylated probe, 635/667 nm fluorescence, primary screen (AID 1097).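 Also: probe is a biotinylated anti-EGFR antibody binding compounds printed on slides; score combines fluorescence near 667 nm and signal to noise of each spot.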 The following applies: small-molecule microarray, higher = more signal.

Molecules are shown by their SMILES. Activity calls are given as the source filed them.

Chain of Pro-neuregulin-1, membrane-bound isoform (Homo sapiens) (Q02297 whole entry, looked up, the tested form may be a part, canonical isoform): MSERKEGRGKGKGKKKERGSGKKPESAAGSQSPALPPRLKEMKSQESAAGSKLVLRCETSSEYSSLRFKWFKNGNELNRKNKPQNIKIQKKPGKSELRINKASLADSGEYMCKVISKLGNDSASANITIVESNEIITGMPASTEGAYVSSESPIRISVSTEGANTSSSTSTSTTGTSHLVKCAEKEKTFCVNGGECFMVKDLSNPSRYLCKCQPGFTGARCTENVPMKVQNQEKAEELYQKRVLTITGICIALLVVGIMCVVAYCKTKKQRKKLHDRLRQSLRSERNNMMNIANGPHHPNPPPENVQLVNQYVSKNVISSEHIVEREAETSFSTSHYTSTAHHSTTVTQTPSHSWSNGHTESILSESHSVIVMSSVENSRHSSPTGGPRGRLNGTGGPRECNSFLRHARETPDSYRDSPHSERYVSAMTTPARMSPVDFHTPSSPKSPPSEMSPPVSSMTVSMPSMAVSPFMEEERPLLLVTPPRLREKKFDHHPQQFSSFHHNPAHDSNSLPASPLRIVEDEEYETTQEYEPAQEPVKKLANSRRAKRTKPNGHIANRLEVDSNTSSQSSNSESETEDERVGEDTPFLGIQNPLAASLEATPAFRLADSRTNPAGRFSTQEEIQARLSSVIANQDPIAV
Chain of Torsin-1A-interacting protein 2 (Homo sapiens) (Q8NFQ8 whole entry, looked up): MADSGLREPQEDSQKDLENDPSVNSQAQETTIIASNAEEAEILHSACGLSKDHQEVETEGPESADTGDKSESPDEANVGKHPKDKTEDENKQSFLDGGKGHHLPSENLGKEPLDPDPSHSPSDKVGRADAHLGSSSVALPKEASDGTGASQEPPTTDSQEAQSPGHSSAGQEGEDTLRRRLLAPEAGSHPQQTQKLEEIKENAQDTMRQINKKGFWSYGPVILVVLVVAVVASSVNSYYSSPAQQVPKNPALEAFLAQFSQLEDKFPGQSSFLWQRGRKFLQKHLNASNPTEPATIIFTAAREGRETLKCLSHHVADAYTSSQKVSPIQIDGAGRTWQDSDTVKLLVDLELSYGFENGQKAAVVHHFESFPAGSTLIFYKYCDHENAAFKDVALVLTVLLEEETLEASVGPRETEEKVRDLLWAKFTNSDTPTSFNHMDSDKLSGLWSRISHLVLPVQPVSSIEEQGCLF
Chain of Neurogenic locus notch homolog protein 3 (Homo sapiens) (Q9UM47 whole entry, looked up): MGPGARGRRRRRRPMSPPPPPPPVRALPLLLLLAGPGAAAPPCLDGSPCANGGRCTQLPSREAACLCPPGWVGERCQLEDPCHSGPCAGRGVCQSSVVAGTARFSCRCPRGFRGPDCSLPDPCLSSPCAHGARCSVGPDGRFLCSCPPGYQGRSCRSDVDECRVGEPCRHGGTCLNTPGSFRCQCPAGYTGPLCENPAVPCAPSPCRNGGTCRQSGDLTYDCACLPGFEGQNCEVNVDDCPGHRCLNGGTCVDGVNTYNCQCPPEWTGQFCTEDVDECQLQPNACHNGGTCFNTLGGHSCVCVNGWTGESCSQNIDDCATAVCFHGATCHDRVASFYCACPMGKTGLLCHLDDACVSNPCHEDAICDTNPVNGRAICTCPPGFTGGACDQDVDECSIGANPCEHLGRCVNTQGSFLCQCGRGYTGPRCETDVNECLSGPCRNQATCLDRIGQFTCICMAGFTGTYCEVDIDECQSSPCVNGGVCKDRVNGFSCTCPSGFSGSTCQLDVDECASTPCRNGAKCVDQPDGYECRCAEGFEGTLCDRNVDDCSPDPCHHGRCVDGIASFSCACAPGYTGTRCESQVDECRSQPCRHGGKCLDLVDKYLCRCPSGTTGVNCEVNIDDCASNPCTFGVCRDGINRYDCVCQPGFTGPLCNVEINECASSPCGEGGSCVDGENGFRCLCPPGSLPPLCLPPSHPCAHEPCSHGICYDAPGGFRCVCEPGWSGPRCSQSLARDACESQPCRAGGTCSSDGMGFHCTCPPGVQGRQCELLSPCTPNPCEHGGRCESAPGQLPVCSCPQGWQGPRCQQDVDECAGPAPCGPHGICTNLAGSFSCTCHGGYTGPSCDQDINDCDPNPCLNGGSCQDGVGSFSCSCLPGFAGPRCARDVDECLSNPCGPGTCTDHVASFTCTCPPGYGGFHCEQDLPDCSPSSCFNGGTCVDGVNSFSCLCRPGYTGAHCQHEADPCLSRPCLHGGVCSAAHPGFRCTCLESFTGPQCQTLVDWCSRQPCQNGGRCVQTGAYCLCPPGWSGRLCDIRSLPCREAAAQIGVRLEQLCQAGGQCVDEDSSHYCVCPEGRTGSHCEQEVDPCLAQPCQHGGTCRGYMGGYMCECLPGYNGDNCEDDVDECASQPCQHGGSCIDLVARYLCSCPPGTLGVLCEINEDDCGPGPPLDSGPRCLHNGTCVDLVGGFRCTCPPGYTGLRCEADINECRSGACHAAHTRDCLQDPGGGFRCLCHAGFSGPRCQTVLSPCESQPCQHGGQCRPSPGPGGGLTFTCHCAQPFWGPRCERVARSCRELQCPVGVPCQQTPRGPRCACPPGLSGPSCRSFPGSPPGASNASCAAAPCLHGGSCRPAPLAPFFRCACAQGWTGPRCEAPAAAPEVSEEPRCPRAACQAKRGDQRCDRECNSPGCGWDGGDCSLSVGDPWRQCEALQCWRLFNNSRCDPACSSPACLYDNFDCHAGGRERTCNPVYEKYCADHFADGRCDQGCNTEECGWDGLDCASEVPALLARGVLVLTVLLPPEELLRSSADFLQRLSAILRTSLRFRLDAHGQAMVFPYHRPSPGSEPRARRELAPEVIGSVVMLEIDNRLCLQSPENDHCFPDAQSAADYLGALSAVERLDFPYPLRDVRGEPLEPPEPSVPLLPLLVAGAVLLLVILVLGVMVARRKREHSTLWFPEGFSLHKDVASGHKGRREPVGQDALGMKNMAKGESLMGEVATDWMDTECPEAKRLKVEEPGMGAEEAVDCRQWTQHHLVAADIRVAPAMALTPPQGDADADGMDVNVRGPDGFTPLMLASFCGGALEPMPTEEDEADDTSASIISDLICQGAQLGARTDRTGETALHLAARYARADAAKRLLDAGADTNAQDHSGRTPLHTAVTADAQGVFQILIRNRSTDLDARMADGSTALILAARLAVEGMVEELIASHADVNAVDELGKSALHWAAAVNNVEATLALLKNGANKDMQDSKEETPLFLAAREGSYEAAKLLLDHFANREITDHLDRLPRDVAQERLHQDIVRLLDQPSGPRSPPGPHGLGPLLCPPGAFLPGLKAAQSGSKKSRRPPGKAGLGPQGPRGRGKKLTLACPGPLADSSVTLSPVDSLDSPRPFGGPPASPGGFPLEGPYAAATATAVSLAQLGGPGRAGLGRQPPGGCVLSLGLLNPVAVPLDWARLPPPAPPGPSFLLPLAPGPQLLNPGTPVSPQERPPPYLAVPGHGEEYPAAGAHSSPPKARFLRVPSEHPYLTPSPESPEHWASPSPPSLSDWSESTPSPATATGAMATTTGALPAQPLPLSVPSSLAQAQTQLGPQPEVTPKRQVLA

In the case of `O=C(CS)NCCCCCCNC(=O)[C@@H]1C[C@@H]2C(=O)NCC(=O)N2[C@@H]1c1ccc(O)cc1`, the composite z-score in test [1] was 0.169; in test [2], -0.0906; in test [3] it was -0.157; in [4] it was -0.505; in [5], -0.918; in test [6] it was -0.75. The composite z-score in [7] was 0.729; in [9], -0.183; in test [10], -0.0324; in [11], 0.801; in [15] it was 2.92; in test [17], -0.0692. Besides, the composite z-score in test [18] was -0.728; in test [19] it was -0.028; in test [20] it was -0.218. Besides, the z-score in [8] was -1.15 (inactive); in test [12] it was -2.07 (inactive); in test [13], 0.172 (inactive); in test [14] it was -0.436 (inactive); in test [16], 0.869 (inactive).

For the molecule `CC1CC/C=C\[C@H]2OC34C=CCN(CCN5CCOCC5)C(=O)[C@H]3N(C(C)CO)C(=O)[C@@H]4C2C(=O)O1` (stereo not given in full), the composite z-score was -0.246 in test [1]; -1.61 in test [2]; -0.125 in test [3]; -0.467 in [4]; -0.939 in test [5]; -1.14 in [6]. The composite z-score is 0.737 in test [7]; -0.311 in test [9]; -0.0672 in test [10]; 0.564 in test [11]; 3.36 in test [15]; -0.161 in [17]. Further, the composite z-score in test [18] was 0.223; in test [19], 0.21; in test [20], -0.156. For the same molecule, the z-score was -0.203 (inactive) in test [8]; 0.194 (inactive) in test [12]; -0.365 (inactive) in [13]; 0.0614 (inactive) in test [14]; -0.476 (inactive) in test [16].

On to `O=C1O[C@H](c2ccccc2)[C@H](c2ccccc2)N2[C@H]1[C@@H](C(=O)Nc1nc3ccccc3s1)[C@]1(C(=O)Nc3ccc(C#CC4=CCCCC4)cc31)[C@H]2c1ccc(O)cc1`, for which the composite z-score was -0.384 in [1]; 0.255 in [2]; -0.0281 in test [3]; 0.352 in test [4]; 0.747 in test [5]; 1.44 in test [6]. The composite z-score was 1.1 in [7]; 0.845 in [9]; -0.0994 in [10]; 1.55 in test [11]; 2.88 in test [15]; -0.12 in [17]. Moreover, the composite z-score in [18] is 1.1; in [19], 1.06; in [20], -0.0679. For the same molecule, the z-score in test [8] is -0.305 (inactive); in test [12] it was 0.556 (inactive); in test [13], 0.589 (inactive); in test [14] it was 0.401 (inactive); in test [16], 1.97 (inactive).

Regarding `CN1C(=O)[C@@H]2[C@@H](CC(COc3ccccc3)=C([C@H](O)CCc3ccccc3)[C@@H]2CO)C1=O`, the composite z-score was -0.138 in test [1]; 0.342 in test [2]; -0.103 in [3]; -0.195 in test [4]; -0.492 in test [5]; -0.207 in test [6]. Moreover, the composite z-score in test [7] is -0.0233; in test [9] it was -0.167; in test [10], -0.236; in test [11], -0.268; in test [15], -0.551; in [17], -0.0971. Also, the figures for the composite z-score in test [18], in [19] and in [20] were -0.358, -0.932 and -0.0947, respectively. Further, the z-score in [8] was -2.39 (inactive); in [12] it was 0.0937 (inactive); in test [13], -1.87 (inactive); in test [14], -0.537 (inactive); in [16], 2.41 (inactive).

Turning to `COc1ccc(NC(=O)O[C@H]2[C@@H]3OC(=O)[C@H](Cc4cccc(Br)c4)C/C=C/C[C@@H](Cc4cccc(Br)c4)C(=O)O[C@H]3[C@@H](OC)O[C@@H]2CO)cc1`, the composite z-score is 0.0355 in test [1]; 1.4 in test [2]; 0.0929 in test [3]; 0.579 in test [4]; 0.935 in [5]; 0.558 in [6]. For the same molecule, the composite z-score in test [7] came out at 0.453; in test [9], 0.421; in [10], 0.285; in [11] it was 1.06; in test [15], 1.36; in test [17] it was 0.123. In addition, the composite z-score was 0.331 in test [18], 0.656 in test [19] and -0.067 in test [20]. The z-score in [8] is 3.13 (inactive); in test [12] it was 0.337 (inactive); in test [13] it was 0.505 (inactive); in [14] it was -0.127 (inactive); in test [16] it was 0.904 (inactive).
